What all share (experiment): DAPPL (digital affinity profiling via proximity ligation, sequencing); 10 mM Tris-HCl pH 7.5, 50 mM NaCl, 1 mM DTT, 4% glycerol, room temperature, 30 min; GST-TFs on glutathione beads, 16-mer random dsDNA library, 0.1% formaldehyde crosslink after washing; high values mean tight binding
Common to all, as to details: protein: recombinant; tags: N-terminal GST; dsDNA, one strand shown

Experiment [1] deals with T1, ERF (Homo sapiens, UniProt P50548 1-548).
T1 sequence: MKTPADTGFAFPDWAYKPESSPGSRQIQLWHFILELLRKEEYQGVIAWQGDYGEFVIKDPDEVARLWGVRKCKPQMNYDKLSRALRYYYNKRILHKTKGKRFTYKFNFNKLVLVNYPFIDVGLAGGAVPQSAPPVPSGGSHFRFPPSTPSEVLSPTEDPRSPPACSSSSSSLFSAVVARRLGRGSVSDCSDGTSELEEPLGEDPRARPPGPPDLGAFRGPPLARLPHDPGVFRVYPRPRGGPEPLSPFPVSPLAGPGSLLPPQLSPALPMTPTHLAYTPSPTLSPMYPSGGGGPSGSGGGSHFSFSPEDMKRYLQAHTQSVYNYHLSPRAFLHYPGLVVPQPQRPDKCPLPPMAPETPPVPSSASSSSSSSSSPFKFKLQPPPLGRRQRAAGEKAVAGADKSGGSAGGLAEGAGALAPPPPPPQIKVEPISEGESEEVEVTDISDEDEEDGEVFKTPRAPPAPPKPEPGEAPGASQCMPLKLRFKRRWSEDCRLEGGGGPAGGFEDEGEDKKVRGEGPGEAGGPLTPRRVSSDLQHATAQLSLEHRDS
In outline: (§1)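 In yeast, human transcription factors were expressed with a GST fusion, then pulled down on glutathione beads and given DNA barcodes. Pooled with a tag-only sample, they were exposed to 200 nmole of a 16-mer random double-stranded DNA library (Tris/NaCl/DTT/glycerol buffer, room temperature, 30 min), washed, crosslinked with 0.1% formaldehyde, proximity-ligated using BsaI/T4 ligase for 1 h at 37 °C, PCR-amplified and read on an Illumina NextSeq500. Each hexamer's frequency of reads for a factor, divided by the matching frequency for the tag-only sample, gives the binding signal.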

In experiment [2] the target is T2, ETV3L (Homo sapiens, UniProt Q6ZN32 1-361).
T2 sequence: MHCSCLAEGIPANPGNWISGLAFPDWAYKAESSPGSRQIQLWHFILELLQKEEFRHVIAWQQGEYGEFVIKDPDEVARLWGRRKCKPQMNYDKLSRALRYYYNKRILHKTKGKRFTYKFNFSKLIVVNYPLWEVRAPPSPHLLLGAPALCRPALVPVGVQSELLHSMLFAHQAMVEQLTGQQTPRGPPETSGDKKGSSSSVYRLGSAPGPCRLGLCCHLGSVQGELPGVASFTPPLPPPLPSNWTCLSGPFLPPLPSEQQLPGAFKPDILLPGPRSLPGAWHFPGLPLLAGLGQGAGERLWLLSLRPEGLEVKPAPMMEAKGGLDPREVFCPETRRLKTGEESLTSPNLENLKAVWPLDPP
An outline of the steps:
as §1

Experiment [3] addresses T3, ETS2 (Homo sapiens, UniProt P15036 1-469).
T3 sequence: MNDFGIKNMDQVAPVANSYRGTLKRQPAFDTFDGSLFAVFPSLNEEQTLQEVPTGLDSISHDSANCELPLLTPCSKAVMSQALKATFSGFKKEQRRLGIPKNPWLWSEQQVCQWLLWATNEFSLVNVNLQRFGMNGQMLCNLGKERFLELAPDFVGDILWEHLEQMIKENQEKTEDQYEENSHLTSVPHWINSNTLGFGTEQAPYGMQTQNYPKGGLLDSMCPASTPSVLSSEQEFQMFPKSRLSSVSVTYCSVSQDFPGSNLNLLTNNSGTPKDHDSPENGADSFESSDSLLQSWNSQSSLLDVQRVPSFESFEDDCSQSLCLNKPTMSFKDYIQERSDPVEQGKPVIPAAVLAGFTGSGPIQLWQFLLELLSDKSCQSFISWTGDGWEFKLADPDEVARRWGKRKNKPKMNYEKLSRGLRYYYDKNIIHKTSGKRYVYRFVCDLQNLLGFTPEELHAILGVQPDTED
An outline of the steps: as §1

Experiment [4] has as its target T4, SPDEF (Homo sapiens, UniProt O95238 1-335).
T4 sequence: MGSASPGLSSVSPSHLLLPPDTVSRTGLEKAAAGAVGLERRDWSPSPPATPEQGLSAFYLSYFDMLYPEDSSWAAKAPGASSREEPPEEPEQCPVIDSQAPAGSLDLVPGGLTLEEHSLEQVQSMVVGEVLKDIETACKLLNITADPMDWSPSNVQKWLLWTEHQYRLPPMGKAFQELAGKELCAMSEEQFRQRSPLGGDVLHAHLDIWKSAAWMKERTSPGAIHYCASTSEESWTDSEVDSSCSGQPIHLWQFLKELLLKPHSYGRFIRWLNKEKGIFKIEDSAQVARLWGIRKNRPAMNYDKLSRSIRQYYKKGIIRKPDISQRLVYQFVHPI
An outline of the steps: as §1

In experiment [5] the target is T5, ETV7 (Homo sapiens, UniProt Q9Y603 1-341).
T5 sequence: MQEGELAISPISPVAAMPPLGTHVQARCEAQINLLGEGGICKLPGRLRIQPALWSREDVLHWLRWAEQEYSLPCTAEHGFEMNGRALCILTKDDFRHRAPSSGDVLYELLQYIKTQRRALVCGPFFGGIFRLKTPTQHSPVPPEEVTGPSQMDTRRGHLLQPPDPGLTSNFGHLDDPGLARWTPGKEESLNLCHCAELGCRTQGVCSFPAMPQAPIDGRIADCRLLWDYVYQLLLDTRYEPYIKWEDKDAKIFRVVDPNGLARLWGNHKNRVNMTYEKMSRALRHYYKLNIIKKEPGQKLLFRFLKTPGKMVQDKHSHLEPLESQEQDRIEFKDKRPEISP
An outline of the steps:
as §1

In experiment [6] the target is T6, ELF5 (Homo sapiens, UniProt Q9UKW6-2 1-255).
T6 sequence: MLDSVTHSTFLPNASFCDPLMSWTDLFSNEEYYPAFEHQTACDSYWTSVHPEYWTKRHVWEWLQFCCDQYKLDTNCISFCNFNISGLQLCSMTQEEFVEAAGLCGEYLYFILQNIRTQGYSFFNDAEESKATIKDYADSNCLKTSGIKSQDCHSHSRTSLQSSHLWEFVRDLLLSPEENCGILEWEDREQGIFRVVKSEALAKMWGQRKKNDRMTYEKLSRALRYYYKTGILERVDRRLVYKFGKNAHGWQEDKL
In outline:
as §1

The target of experiment [7] is T7, ETV3 (Homo sapiens, UniProt P41162-2 1-143).
T7 sequence: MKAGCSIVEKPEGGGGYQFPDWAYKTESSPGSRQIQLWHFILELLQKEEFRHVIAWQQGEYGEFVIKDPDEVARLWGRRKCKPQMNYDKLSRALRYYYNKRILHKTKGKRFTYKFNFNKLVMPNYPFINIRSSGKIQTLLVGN
In outline:
as §1

Experiment [8] has as its target ETV6 (Homo sapiens, UniProt P41212 1-452). An outline of the steps:
as §1

ETV6, sequence (P41212 whole entry): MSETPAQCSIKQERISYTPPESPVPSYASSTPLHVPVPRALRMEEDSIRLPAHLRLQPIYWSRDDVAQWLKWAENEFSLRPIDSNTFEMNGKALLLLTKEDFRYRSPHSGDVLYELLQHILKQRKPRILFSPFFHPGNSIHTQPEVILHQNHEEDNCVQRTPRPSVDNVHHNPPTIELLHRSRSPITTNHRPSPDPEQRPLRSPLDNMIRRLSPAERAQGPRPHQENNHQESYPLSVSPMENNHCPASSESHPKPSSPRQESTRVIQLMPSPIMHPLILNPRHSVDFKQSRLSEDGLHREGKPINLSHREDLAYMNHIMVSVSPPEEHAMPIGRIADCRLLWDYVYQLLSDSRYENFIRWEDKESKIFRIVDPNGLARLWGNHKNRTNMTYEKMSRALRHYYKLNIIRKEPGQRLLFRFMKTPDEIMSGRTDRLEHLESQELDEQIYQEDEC

Turning to CGTATC, the binding signal in experiment [1] was 1.15 fold enrichment (6-mer frequency, TF over GST control); in experiment [2], 1.24 fold enrichment (6-mer frequency, TF over GST control); in experiment [3] it was 1.11 fold enrichment (6-mer frequency, TF over GST control); in experiment [4], 1.57 fold enrichment (6-mer frequency, TF over GST control); in experiment [5], 1.1 fold enrichment (6-mer frequency, TF over GST control); in experiment [6], 1.19 fold enrichment (6-mer frequency, TF over GST control). Moreover, the binding signal was 1.28 fold enrichment (6-mer frequency, TF over GST control) in experiment [7] and 1.09 fold enrichment (6-mer frequency, TF over GST control) in experiment [8].

On to GTGTTT, for which the binding signal in experiment [1] is 1.12 fold enrichment (6-mer frequency, TF over GST control); in experiment [2], 1.18 fold enrichment (6-mer frequency, TF over GST control); in experiment [3], 1.19 fold enrichment (6-mer frequency, TF over GST control); in experiment [4], 1.22 fold enrichment (6-mer frequency, TF over GST control); in experiment [5], 1.2 fold enrichment (6-mer frequency, TF over GST control); in experiment [6], 1.23 fold enrichment (6-mer frequency, TF over GST control). The binding signal in experiment [7] is 1.15 fold enrichment (6-mer frequency, TF over GST control); in experiment [8] it was 1.2 fold enrichment (6-mer frequency, TF over GST control).

For GTTTAC, the binding signal was 1.12 fold enrichment (6-mer frequency, TF over GST control) in experiment [1]; 1.12 fold enrichment (6-mer frequency, TF over GST control) in experiment [2]; 1.13 fold enrichment (6-mer frequency, TF over GST control) in experiment [3]; 1.12 fold enrichment (6-mer frequency, TF over GST control) in experiment [4]; 1.22 fold enrichment (6-mer frequency, TF over GST control) in experiment [5]; 1.13 fold enrichment (6-mer frequency, TF over GST control) in experiment [6]. Also, the binding signal in experiment [7] was 1.07 fold enrichment (6-mer frequency, TF over GST control); in experiment [8], 1.19 fold enrichment (6-mer frequency, TF over GST control).

With CACTGC, the binding signal in experiment [1] is 1.38 fold enrichment (6-mer frequency, TF over GST control); in experiment [2], 1.59 fold enrichment (6-mer frequency, TF over GST control); in experiment [3] it was 1.4 fold enrichment (6-mer frequency, TF over GST control); in experiment [4] it was 1.42 fold enrichment (6-mer frequency, TF over GST control); in experiment [5], 1.42 fold enrichment (6-mer frequency, TF over GST control); in experiment [6], 1.23 fold enrichment (6-mer frequency, TF over GST control). The binding signal in experiment [7] was 1.26 fold enrichment (6-mer frequency, TF over GST control); in experiment [8], 1.41 fold enrichment (6-mer frequency, TF over GST control).

CATCGA: the binding signal in experiment [1] was 1.16 fold enrichment (6-mer frequency, TF over GST control); in experiment [2], 1.21 fold enrichment (6-mer frequency, TF over GST control); in experiment [3], 1.15 fold enrichment (6-mer frequency, TF over GST control); in experiment [4], 1.04 fold enrichment (6-mer frequency, TF over GST control); in experiment [5], 1.13 fold enrichment (6-mer frequency, TF over GST control); in experiment [6] it was 1.05 fold enrichment (6-mer frequency, TF over GST control). For the same sequence, the binding signal in experiment [7] is 1.08 fold enrichment (6-mer frequency, TF over GST control); in experiment [8] it was 1.01 fold enrichment (6-mer frequency, TF over GST control).

Take GTGGCT: the binding signal was 1.18 fold enrichment (6-mer frequency, TF over GST control) in experiment [1]; 1.07 fold enrichment (6-mer frequency, TF over GST control) in experiment [2]; 1.14 fold enrichment (6-mer frequency, TF over GST control) in experiment [3]; 1.03 fold enrichment (6-mer frequency, TF over GST control) in experiment [4]; 1.1 fold enrichment (6-mer frequency, TF over GST control) in experiment [5]; 1.03 fold enrichment (6-mer frequency, TF over GST control) in experiment [6]. For the same sequence, the binding signal in experiment [7] is 1.12 fold enrichment (6-mer frequency, TF over GST control); in experiment [8] it was 1.07 fold enrichment (6-mer frequency, TF over GST control).

As for CCTGTA, the binding signal was 1.24 fold enrichment (6-mer frequency, TF over GST control) in experiment [1]; 1.22 fold enrichment (6-mer frequency, TF over GST control) in experiment [2]; 1.15 fold enrichment (6-mer frequency, TF over GST control) in experiment [3]; 1.36 fold enrichment (6-mer frequency, TF over GST control) in experiment [4]; 1.21 fold enrichment (6-mer frequency, TF over GST control) in experiment [5]; 1.43 fold enrichment (6-mer frequency, TF over GST control) in experiment [6]. The binding signal in experiment [7] is 1.35 fold enrichment (6-mer frequency, TF over GST control); in experiment [8], 1.18 fold enrichment (6-mer frequency, TF over GST control).

AATATA: the binding signal in experiment [1] is 1.39 fold enrichment (6-mer frequency, TF over GST control); in experiment [2] it was 1.31 fold enrichment (6-mer frequency, TF over GST control); in experiment [3], 1.34 fold enrichment (6-mer frequency, TF over GST control); in experiment [4], 1.23 fold enrichment (6-mer frequency, TF over GST control); in experiment [5], 1.36 fold enrichment (6-mer frequency, TF over GST control); in experiment [6] it was 1.33 fold enrichment (6-mer frequency, TF over GST control). Further, the binding signal in experiment [7] was 1.35 fold enrichment (6-mer frequency, TF over GST control); in experiment [8], 1.36 fold enrichment (6-mer frequency, TF over GST control).

For the origin of these results see PMC7862700, “An all-to-all approach to the identification of sequence-specific readers for epigenetic DNA modifications on cytosine”.
